High-throughput results: PubChem BioAssay, National Center for Advancing Translational Sciences (NCATS)
In the library only some 3.1% were active in any assay of this set; here they are far more common.
Tau fluor cs – counter-screen for tau fibril formation inhibitors; tau K18 P301L Alexa594 fluorescence, heparin fibrillization; Potency, µM (doses to about 57.7 µM), without a hit: top-dose activity change, negative = decrease; AID 1463; hit rate 0.93% among 280,000; also: nearly all actives have a fitted effect of over 55% in size
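Human K18 P301L tau (15 uM unlabeled plus 0.24 uM Alexa 594-labeled, final) in 100 mM sodium acetate pH 7 was mixed with compound and 20 uM heparin and incubated 6 hr at 37 C.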
Tau fibril FP – tau fibrillization inhibition (FP). Potency, µM (doses to about 57.7 µM), for inactives: at the highest dose activity, negative = inhibition, most hits filed as inhibitors. hit rate 0.39% among 280,000. K18 P301L tau heparin fibrillization, Alexa594 FP, 6 h. P10636; also: nearly all actives have a fitted effect of over 55% in size
Target sequence (P10636 561-689 P618L limits assumed): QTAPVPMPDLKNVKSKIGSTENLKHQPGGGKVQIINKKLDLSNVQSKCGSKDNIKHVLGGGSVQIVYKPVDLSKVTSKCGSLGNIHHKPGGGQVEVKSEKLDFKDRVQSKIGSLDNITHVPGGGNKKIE
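Human tau K18 […] P301L fragment, 15 uM unlabeled plus 0.24 uM Alexa 594-labeled tau (final), with compound and 20 uM heparin in 100 mM sodium acetate pH 7; 6 hr at 37 C, then Alexa 594 FP read.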
TexasRed fluor – Texas Red fluorescence interference in TRb-SRC2 counter-screen; Potency, µM (titrated, usually from 106 µM), inactives show top-dose fluorescence change, negative = quenching; TRb/SRC2 Texas Red total fluorescence interference; hit rate 0.29% among 280,000; active = well fitted curve in either direction with a large enough effect; inconclusive = small, poorly fitted or top-dose-only effect
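Human TRb ligand-binding domain at 0.6 uM with 20 nM Texas Red SRC2 peptide in Tris buffer containing 1 uM T3 and 5% DMSO, incubated with compound 5 h at ambient temperature. Total fluorescence (555/632 nm) calculated as parallel + 2 × perpendicular.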
Tau fibril ThT – blocks human tau fibril formation measured by thioflavin T. P10636. recombinant tau K18 P301L (four-repeat tau fragment), heparin-induced fibrillization, ThT fluorescence. Potency, µM (top dose mostly 57.4 µM), inactives show top-dose activity, negative = inhibition, actives largely listed as inhibitors. AID 1460. hit rate 2.1% among 270,000; also: nearly all actives have a fitted effect of over 55% in size
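In this qHTS, human K18 P301L tau is incubated with compound and heparin for 6 hr at 37 C, and Thioflavin T fluorescence then reports fibril load.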
RGS12 GoLoco inh – inhibitors of human Gai1-RGS12 GoLoco interaction (red fluorophore) | hit rate 0.44% among 230,000 | Potency, µM (doses to about 61.6 µM), inactives show top-dose activity, negative = inhibition, hits mostly inhibitors | P63096 | Gai1:RGS12 GoLoco peptide FP, rhodamine, 10 min | AID 880; active = well fitted inhibition curve with a large enough effect, not every such curve was filed as active; inactive = no such curve, though single readings can be large or run the other way; also: nearly all actives have a fitted effect of over 30% in size
Target sequence (P63096 whole entry, looked up): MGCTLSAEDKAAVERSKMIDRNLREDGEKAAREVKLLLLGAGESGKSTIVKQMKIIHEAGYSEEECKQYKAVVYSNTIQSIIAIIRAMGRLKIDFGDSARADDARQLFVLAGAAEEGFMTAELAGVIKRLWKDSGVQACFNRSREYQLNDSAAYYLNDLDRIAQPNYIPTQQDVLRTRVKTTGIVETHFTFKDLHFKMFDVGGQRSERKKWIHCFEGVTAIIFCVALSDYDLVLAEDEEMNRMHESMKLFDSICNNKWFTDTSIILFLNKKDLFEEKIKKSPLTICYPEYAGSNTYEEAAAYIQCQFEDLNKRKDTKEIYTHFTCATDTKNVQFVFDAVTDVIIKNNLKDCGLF
TRb SRC2 PPI – inhibitors of human thyroid hormone receptor beta-SRC2 interaction. P10828. TRbeta-SRC2 peptide binding, fluorescence polarization; receptor liganded with 1 µM T3. Potency, µM (highest dose often 106 µM), inactives show top-dose activity change, negative = inhibition, actives largely listed as inhibitors. hit rate 0.065% among 280,000. AID 1469;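 also: plate controls were bound peptide for no effect and peptide without receptor for full effect; nearly all actives have a fitted effect of over 50% in size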
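Polarization signal, normalized between peptide-alone and full complex controls, measured compound effects on T3-liganded human TRb LBD (0.6 uM) binding 20 nM Texas Red SRC2 peptide after 5 hr.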
Numbers without * were called inactive; ? = inconclusive; nt = no result given; [ ] = another dose, or the depositor's remark. Unless noted, calls follow the shape of the dose curve; as a rule, active = well fitted curve in the direction sought with a large enough effect; inconclusive = small, poorly fitted or top-dose-only effect, or another doubt; inactive = no such curve, though single readings can be large; an effect the other way counts as inactive or inconclusive. Unless noted, % is scaled to controls: 0 for no effect and ±100 for the full control effect; potency is read from the fitted curve at half-maximal effect.

SMILES	Tau fluor cs	Tau fibril FP	TexasRed fluor	Tau fibril ThT	RGS12 GoLoco inh	TRb SRC2 PPI
CCCOc1ccccc1C1NC(=O)NC(C)=C1C(=O)OCCOC(C)C (centres undefined)	7.3%	5.9%	0.4%	4.5%	nt	-15.2%
CCN(CC)CCNC(=O)C(=O)NCC(c1cccnc1)N1CCN(c2ccccc2)CC1 (centres undefined)	3.2%	4.3%	89.1µM*[quencher]	0.9%	nt	-25.5%
NC1=NCC(O)=C1c1nc2ccccc2[nH]1	-11.2%	-2.8%	-1.2%	?	5.4%	-7.9%
Cc1ccc(S(=O)(=O)Nc2nc(C)c(NC(=O)OCCCl)s2)cc1	-12.7%	5.8%	2.2%	-7.3%	-0.6%	-13.8%
CC1=CC(c2ccccc2)n2nc(NS(=O)(=O)c3ccc(C)cc3)nc2N1 (centres undefined)	?	?	-3.9%	11.2µM*	nt	6.1%
O=C(O)c1cc(NN=Nc2cccc([N+](=O)[O-])c2)cc([N+](=O)[O-])c1	-22.8%	-2.0%	-11.1%	?	5.1%	-8.2%
CC1(C)CC(=O)C(C(c2ccco2)C2C(=O)CC(C)(C)CC2=O)C(=O)C1	-23.8%	?	0.8%	28.2µM*	4.3%	-2.2%
O=C(N/N=C/c1cccc(OCc2ccccc2)c1)c1cccs1	25.1µM*[quencher]	?	-5.7%	?	11.8%	-1.3%
C/C(=N\O)C(=O)C(CN1CCCCC1)CN1CCCCC1	-2.9%	-4.0%	1.8%	?	-24.6%	0.1%
OCCNCCNCc1ccc(-c2ccccc2)cc1	-8.5%	-5.6%	-1.9%	-11.5%	322.4%	-1.8%
O=C(CCc1ccccc1)Nc1nc2c(F)cc(F)cc2s1	-10.8%	-8.0%	-1.0%	nt	21.1%	-1.5%
CC(C)C(=O)N(Cc1ccccc1)c1ccccn1	0.6%	-5.6%	1.6%	3.9%	7.6%	-2.7%
CC(C)c1ccc(C2CC(=O)N3CN(C)CSC3=C2C#N)cc1 (centres undefined)	-20.5%	-16.8%	0.1%	28.2µM*	-22.6%	1.1%
O=[N+]([O-])c1ccc(NC(=S)NCCc2ccccc2)cc1	12.6µM*[quencher]	?	-0.6%	?	2.8%	-2.5%
CN(C)CCNc1nc2sc3c(c2c(=O)n1CCc1ccccc1)CCCCC3	12.6µM*[quencher]	?	-7.9%	?	2.2%	0.4%
COC1=CC(=O)C(C(=O)c2ccccc2)=CC1=O	6.31µM*[quencher]	10µM*	-7.4%	3.16µM*	6.31µM*	?
O=C(Nc1cccc(C(F)(F)F)c1)Oc1ccc(Cl)c2cccnc12	?	20µM*	-3.9%	-14.7%	-9.0%	6.5%
CSc1ccc(-c2nc3c(C)cccn3c2Nc2ccc3c(c2)OCCO3)cc1	?	14.8%	-1.3%	?	nt	4.1%
CC(C)c1cc[n+](-c2nc([O-])sc2C=O)cc1	-25.5%	-24.6%	-1.2%	35.5µM*	-12.2%	-2.4%
CCc1ccc2[nH]c(=O)c(C(c3nnnn3CCOC)N3CCN(c4ccccc4F)CC3)cc2c1 (centres undefined)	-24.0%	?	-3.2%	17.8µM*	-5.3%	-2.5%
Cc1cc(SCC(=O)N/N=C/c2ccc(O)c(O)c2O)c(C)cc1Br	14.1µM*[quencher]	12.6µM*	-5.9%	7.94µM*	4.6%	-2.9%
COc1cc2c(cc1OC)-c1cc3ccc4c(c3c[n+]1CC2)OCO4	-17.4%	-8.8%	-5.5%	15.8µM*	2.1%	2.3%
COc1cccc(N2C(=O)C(CC(=O)Nc3ccc(F)cc3)N(CCC3=CCCCC3)C2=O)c1 (centres undefined)	?	?	-0.4%	-7.2%	nt	3.6%
COc1cc(C(=O)N(Cc2cccnc2)c2nc3cc(C)c(C)cc3s2)cc(OC)c1OC	-3.6%	-8.1%	-0.1%	-3.1%	nt	4.5%
COc1ccc(C(=O)/C=C/c2cccs2)c(OC(=O)c2cccc([N+](=O)[O-])c2)c1	?	9.4%	-1.9%	3.98µM*	7.0%	-7.4%
SMILES	Tau fluor cs	Tau fibril FP	TexasRed fluor	Tau fibril ThT	RGS12 GoLoco inh	TRb SRC2 PPI
CCCC(=O)Nc1nc(C(=O)OCC)cs1	6.2%	4.7%	-2.0%	2.4%	12.2%	-7.0%
CCN(CC)c1ccc(N=Cc2ccccc2[N+](=O)[O-])cc1	?	?	30.0%	14.1µM*	7.7%	?
CSCC[C@@H]1NC(=O)[C@@H](NC(=O)[C@H](CCCNC(=N)N)NC(=O)[C@H](CC(C)C)NC(=O)[C@H](CCSC)NC(=O)[C@H](CC(=O)O)NC(=O)[C@H](Cc2ccccc2)NC(=O)[C@@H](N)CC(=O)O)CSSC[C@@H](C(=O)N[C@@H](Cc2c[nH]c3ccccc23)C(=O)N[C@@H](CCC(N)=O)C(=O)N[C@H](C(=O)O)C(C)C)NC(=O)[C@@H]2CCCN2C(=O)[C@H](CCCNC(=N)N)NC(=O)[C@H](Cc2ccc(O)cc2)NC(=O)[C@H](C(C)C)NC(=O)[C@H](CCCNC(=N)N)NC(=O)CNC(=O)[C@H](CC(C)C)NC1=O	nt	nt	-4.3%	nt	nt	-5.2%
O=C1c2cccc3c(N4CCCCC4)ccc(c23)C(=O)N1c1ccccc1O	-21.0%	2.1%	-0.8%	?	20.7%	-3.6%
CC(C)/C(=N\NC(=O)Nc1ccccc1)c1ccccc1	-2.6%	0.5%	-3.8%	0.8%	1.4%	5.5%
Cn1cccc1/C=C1\SC(=Nc2ccccc2)NC1=O	?	0.7%	-0.6%	12.6µM*	4.9%	0.7%
Cc1ccc(N=Nc2c(O)ccc3ccccc23)c(C)c1	nt	nt	44.7µM*[fluorescent]	nt	nt	39.8µM*
COc1ccc(-c2nc3n(c(=O)c2C#N)CCS3)cc1OC	-5.6%	2.1%	-5.3%	-3.9%	10.0%	-2.1%
CCC(C)C(=O)N1c2ccccc2C(=C2SC(C(=O)OC)=C(C(=O)OC)S2)C(=S)C1(C)C (centres undefined)	?	?	0.9%	3.98µM*	-5.2%	-9.8%
Cc1nn(C)c(Sc2ccccc2N)c1[N+](=O)[O-]	-17.9%	?	-2.0%	31.6µM*	7.1%	-8.8%
O=c1cc(-c2ccccc2Cl)oc2ccc([N+](=O)[O-])c(O)c12	-17.9%[81.3 µM]	-2.6%[81.3 µM]	-1.8%	11.2µM*	6.2%[88.7 µM]	11.6%
CCOc1cccc(CNCCCSc2nnnn2C)c1	3.0%	5.1%	?	3.0%	nt	-3.1%
COc1cc(/C=N/NC(=O)c2cccc([N+](=O)[O-])c2)cc(OC)c1O	-18.9%	4.2%	-8.3%	?	3.2%	-3.2%
C#Cc1ccc([C@@H]2C=C(C(=O)NC3CC3)O[C@H](OCCCCO)C2)cc1	-5.2%	-7.7%	-1.4%	-7.7%	5.5%	7.7%
O=Cc1ccccc1C=O	nt	nt	39.8µM*[quencher]	nt	6.3%	?
Cc1cccc(NC(=O)CSc2nc3ccc(NC(=O)c4ccco4)cc3s2)c1	?	?	4.7%	14.0%	nt	12.2%
CC(C)CCNS(=O)(=O)c1ccc(N2CCCCS2(=O)=O)cc1	1.7%	-5.4%	-1.2%	2.5%	nt	4.1%
C[N+]1(C2CCC3CCCC2C3O)CCCC1 (centres undefined)	-5.0%	-4.6%	0.8%	-1.2%	2.82µM*	2.0%
CCN(CC)C(=O)C1CCCN(Cc2nc(-c3cnccn3)no2)C1 (centres undefined)	-4.0%	-10.4%	-1.0%	-8.2%	-12.5%	-4.8%
